Growth inhibition data for 20 compounds are collected here from PubChem BioAssay (NCI).

Structures are written as SMILES. This is part of a sample that, as a whole, favours compounds with a hit. Of some 79,000 tested, about 15% had one in any assay. Unmarked numbers belong to inactive results. The source made the active and inactive calls. Cut-off read from the data, not from the text of the source: active = growth inhibition above about 70%; inactive = the rest.

Assay [1] is described as follows: NCI Yeast Anticancer Drug Screen. Data for the rad50 strain (AID 155).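 Note: 0% = growth of vehicle-only cultures of the same strain.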 The settings on record: S. cerevisiae rad50 strain growth inhibition; at 50.0 µM; active compounds read high. In a few lines:
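Cells are treated with compound, grown, and their growth is then scored against vehicle-only cultures of the same repair-deficient yeast strain.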

The nature of assay [2]: NCI Yeast Anticancer Drug Screen. Data for the mec2-1 strain (AID 157). The settings on record: S. cerevisiae mec2-1 strain, at 50.0 µM, active compounds read high. In short, it runs like this: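 Strain: mec2-1 (DNA repair/cell cycle alteration). Compound exposure, then growth measured; inhibition expressed relative to vehicle.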
Assay [3] in a line: NCI Yeast Anticancer Drug Screen. Data for the sgs1 mgt1 strain (AID 161).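 Note: 0% = growth of cultures given vehicle only.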 The settings on record: S. cerevisiae sgs1 mgt1 strain, at 50.0 µM, active compounds read high. In short, it runs like this:
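Read-out: growth inhibition vs vehicle controls. Cells: mutant yeast strain deficient in DNA damage repair.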

Assay [4] can be described thus: NCI Yeast Anticancer Drug Screen. Data for the cln2 rad14 strain (AID 165).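 Note: 0% = growth equal to vehicle treated cultures.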 The settings on record: S. cerevisiae cln2 rad14 strain, at 50.0 µM, active compounds read high. In short, it runs like this:
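Compounds are applied to the cln2 rad14 yeast strain, and growth is then compared with that of vehicle-treated cultures to give inhibition.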

The nature of assay [5]: NCI Yeast Anticancer Drug Screen. Data for the bub3 strain (AID 167). The settings on record: S. cerevisiae bub3 mutant strain, at 50.0 µM, active compounds read high. In short, it runs like this: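 Part of a panel of yeast mutants defective in DNA damage repair or cell cycle regulation. Each strain is grown with compound, and inhibition is calculated relative to solvent-treated cultures.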

A short description of assay [6]: NCI Yeast Anticancer Drug Screen. Data for the mlh1 rad18 strain (AID 175). The settings on record: S. cerevisiae mlh1 rad18 strain growth inhibition; at 50.0 µM; active compounds read high. In a few lines:
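Read-out is yeast growth inhibition, calculated against vehicle-only controls. The compound was applied to a strain engineered with DNA damage repair alterations.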

Consider `CCC(C(N)C(=O)O)C(F)(F)F` (stereo not given), for which the growth inhibition in assay [1] was -19.4%; in assay [2] it was -32.1%; in assay [3] it was 1.4%; in assay [4] it was 4.25%; in assay [5] it was -22.1%; in assay [6] it was -6.55%.
Consider `COc1cc2c(cc1O)C1CC(CC3CCCCN31)OC(=O)/C=C\c1ccc(O)c-2c1` (stereo not given), for which the growth inhibition in assay [1] is -28.1%; in assay [2], -48.3%; in assay [3] it was -31.2%; in assay [4], 20.8%; in assay [5], -43.9%; in assay [6], -54.2%.
For the compound `Cc1cccc(N=Nc2c(C)nc(N)nc2C)c1C`, the growth inhibition in assay [1] was 4.35%; in assay [2] it was 6.55%; in assay [3] it was 2.1%; in assay [4], -37.6%; in assay [5] it was -13.6%; in assay [6] it was 6.75%.
Turning to `O=C(COc1ccc(Cl)cc1)OCCCl`, the growth inhibition in assay [1] is 10%; in assay [2], 8.3%; in assay [3], 9.1%; in assay [4] it was 0.35%; in assay [5], 9.3%; in assay [6], 8.3%.
Regarding `CCOc1ccc(N2CC(=O)N3CCCC(c4ccccc4)N3C(=O)C2)cc1` (stereo not given), the growth inhibition is -23.7% in assay [1]; -10.9% in assay [2]; 13.4% in assay [3]; 4.9% in assay [4]; 12.1% in assay [5]; 8.55% in assay [6].
Consider `CCOC(=O)c1nc(SC)sc1NC(=O)c1ccc(OC)cc1`, for which the growth inhibition was 12.8% in assay [1]; -7.3% in assay [2]; 13.1% in assay [3]; 6.2% in assay [4]; 17.7% in assay [5]; -4.65% in assay [6].
As for `CCCCCCP(=O)(CCCC)CCCC`, the growth inhibition in assay [1] is 38.1%; in assay [2] it was 11.9%; in assay [3], 41.2%; in assay [4], -20.9%; in assay [5] it was -12%; in assay [6] it was -0.2%.
Consider `C/C(=N\NS(=O)(=O)c1ccc(N)cc1)c1ccc(C)cc1C`, for which the growth inhibition in assay [1] is -12.9%; in assay [2], -19.6%; in assay [3], 0.8%; in assay [4], -5.25%; in assay [5] it was -28.6%; in assay [6], -16.5%.
On to `CN(C)CCN(C(=Nc1ccccc1)N1CCCC1)c1ccccc1`, for which the growth inhibition in assay [1] was -18.7%; in assay [2] it was -30.8%; in assay [3], -30.4%; in assay [4], 17.1%; in assay [5] it was 0.45%; in assay [6] it was 4.5%.
For the compound `CN(C)CCNC(=O)c1cnn(C)c1[N+](=O)[O-]`, the growth inhibition in assay [1] is 26.4%; in assay [2], 8.75%; in assay [3], 17.3%; in assay [4], 13.2%; in assay [5], 0%; in assay [6], -59.1%.
Turning to `C=C1[C@H](OCC(C)C)[C@@H](OC(=O)C(C)CC)[C@@H](O)C(C)(C)/C=C/[C@H](C)C(=O)[C@@]2(O)C[C@H](C)[C@H](O)[C@@H]2[C@H]1OC(=O)C(C)CC` (stereo not given in full), the growth inhibition in assay [1] was 47%; in assay [2], 46.6%; in assay [3], 75.2% (active); in assay [4], 69.3%; in assay [5], 73.7% (active); in assay [6] it was 58.1%.
Take `CS/C(N)=N\C(=O)N(C)C`: the growth inhibition in assay [1] is 2.75%; in assay [2], -14.5%; in assay [3], -4.45%; in assay [4], -20.6%; in assay [5] it was -8.55%; in assay [6], 3.65%.
As to `CC(=O)N(C(C)=O)N1C(=O)C2C3C=CC(C4CC34)C2C1=O` (stereo not given), the growth inhibition in assay [1] was 30.2%; in assay [2], 17%; in assay [3], 15.8%; in assay [4], 19.6%; in assay [5], 2.95%; in assay [6] it was 23.4%.
Regarding `OCC#C[C@@H]1CC[C@H]1C#CCO`, the growth inhibition was 7.3% in assay [1]; -3.3% in assay [2]; 6.3% in assay [3]; 2.3% in assay [4]; 2.6% in assay [5]; -6% in assay [6].
With `CC/C(C)=N\NC(=O)CC(=O)N/N=C(/C)CC`, the growth inhibition was -8.35% in assay [1]; 1.45% in assay [2]; -7% in assay [3]; -61.6% in assay [4]; -4% in assay [5]; -17.1% in assay [6].
Regarding `O=C(O)CCN1CCCS(=O)(=O)C1=O`, the growth inhibition was 11.8% in assay [1]; 8% in assay [2]; -0.35% in assay [3]; 9% in assay [4]; -0.85% in assay [5]; -5.3% in assay [6].
With `NC=O`, the growth inhibition in assay [1] was -9.45%; in assay [2], 11.2%; in assay [3] it was 7.1%; in assay [4] it was -1.4%; in assay [5] it was -0.15%; in assay [6], -11.7%.
`Fc1ccc2c(c1)CC(CBr)O2` (stereo not given): the growth inhibition in assay [1] was -14.2%; in assay [2] it was -8.5%; in assay [3] it was -4.5%; in assay [4], -23.9%; in assay [5], -1.95%; in assay [6], 2.8%.
Turning to `CCOC(=O)c1ccc(=O)n2c1[nH]c1ccccc12`, the growth inhibition was 9.05% in assay [1]; -5.65% in assay [2]; -15.5% in assay [3]; -0.45% in assay [4]; -2.75% in assay [5]; -5.45% in assay [6].
For `CC1=C(C(=O)NCc2ccccc2)C(c2ccc(Cl)c(Cl)c2)C(C(=O)NCc2ccccc2)=C(C)N1`, the growth inhibition in assay [1] is -10.9%; in assay [2] it was 12.2%; in assay [3] it was -21.1%; in assay [4] it was 21.2%; in assay [5], -12.4%; in assay [6], -18.9%.
